A selection: hits, their analogues and other compounds. The true share with any hit is near 19%.
DT40 TDP1 CPT: growth inhibition of DT40 Tdp1-/-;hTDP1 cells with camptothecin (screen for TDP1 inhibitors); chicken DT40 Tdp1-/-;hTDP1 cells + 20 nM CPT, ATP luminescence, 48 h; Potency, µM (series often up to 46.2 µM), hits mostly inhibitors; actives 12% (n = 420,000); AID 686979; also: nearly all actives have a fitted effect of over 55% in size
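Cell growth measured by CellTiter-Glo luminescence after a minimum 48 h, 37 C compound exposure with 20 nM CPT in Tdp1-knockout DT40 cells stably expressing hTDP1, seeded 400/well; qHTS titration format.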
IL1B secr inh: blocks inflammasome-driven IL-1 beta release; AID 743279; actives 4.7% (n = 360,000); THP-1 LPS/ATP IL-1B secretion, AlphaLISA, 16 h; stronger effect = lower value; activity change, % at 57.5 µM; in the data active = activity change below about -50%; inconclusive = mostly about -30% to -49%
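Secreted IL-1B measured by AlphaLISA bead assay after 16 h compound exposure of THP-1 cells; compounds (final up to 57.5 uM) added 1 h before LPS (250 ng/mL) and ATP (1.25 mM) stimulation; lower signal means less secretion.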
Chronic BCR inh: inhibitors of chronic active B-cell receptor signaling | ABC-DLBCL IkBa-CBG/CBR reporter, luminescence ratio, 4 h | AID 493014 | actives 0.05% (n = 340,000) | Potency, µM (titrated, usually from 46.1 µM), usual class: inhibitors; active = well fitted inhibition curve with a large enough effect in the signal ratio, with a control signal flat, not every such curve was filed as active; inconclusive = small, poorly fitted or top-dose-only effect, or effect the other way, or a change in a side signal; the % refers to the signal ratio
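Cell line TMD8 (human ABC DLBCL), stably expressing tet-inducible CBG68-IkBa fusion and CBR; IMDM/0.5% FBS; cpd up to 46 uM; dox induction, 4 h, 37C/5% CO2; dual luminescence; green/red ratio; MG132 control.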
MCF10A rerep: inducers of DNA re-replication in MCF 10A breast cells; MCF 10A DNA re-replication, Hoechst nuclear intensity, 48 h; Potency, µM (top dose mostly 46.1 µM), actives largely listed as activators; actives 2.9% (n = 350,000); AID 624296; also: nearly all actives have a fitted effect of over 50% in size
TDP1 cell noCPT: qHTS for Inhibitors of human tyrosyl-DNA phosphodiesterase 1 (TDP1): qHTS in cells in absence of CPT; DT40 Tdp1-/- hTDP1 cells, no CPT, ATP luminescence, 48 h; Potency, µM (top dose mostly 46.2 µM), hits mostly inhibitors; actives 15% (n = 420,000); also: nearly all actives have a fitted effect of over 55% in size
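DT40 Tdp1-/-;hTDP1 cells, no CPT (DMSO vehicle only), 400 cells/well; compounds pin-transferred; ≥48 hr, 37 °C; CellTiter-Glo 30 min RT dark, luminescence read.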
SW480 rereplic: induces DNA re-replication in SW480 colon adenocarcinoma cells; SW480 DNA re-replication, Hoechst DNA content imaging, 48 h; Potency, µM (highest dose often 46.1 µM), most hits filed as activators; actives 1.8% (n = 340,000); AID 624297; also: nearly all actives have a fitted effect of over 55% in size
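Readout is total intensity of Hoechst-stained nuclei, excited at 405 nm and collected at 500-530 nm. Compound treatment lasted 48 hr at 37 C in 5% CO2 before staining.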
Each line names hits and unclear results; the compound was inactive in the other large screens. Unless noted, calls follow the shape of the dose curve; as a rule, active = well fitted curve in the direction sought with a large enough effect; inconclusive = small, poorly fitted or top-dose-only effect, or another doubt; inactive = no such curve, though single readings can be large; an effect the other way counts as inactive or inconclusive.

Cc1ccc(C(=O)N2c3ccccc3Sc3ccccc32)cc1	none (no result: Chronic BCR inh, MCF10A rerep, SW480 rereplic)
CC(=O)Nc1ccc(S(=O)(=O)NCCC(=O)OCc2ccc([N+](=O)[O-])cc2)cc1	DT40 TDP1 CPT 13µM, TDP1 cell noCPT 16.4µM
Fc1ccccc1COc1ccc(Br)cc1CNCC1CCCO1 (configuration not stated)	DT40 TDP1 CPT inconclusive, IL1B secr inh inconclusive, Chronic BCR inh inconclusive, TDP1 cell noCPT 15µM
COc1ccc(OC)c(NC(=O)Nc2nnc(COCCO)s2)c1	none (no result: Chronic BCR inh, MCF10A rerep, SW480 rereplic)
COc1ccc2nc(NC(=O)c3c(C)noc3C)sc2c1	Chronic BCR inh inconclusive
Cc1nc2ccc(C(=O)OC(C)C(=O)c3c(C)[nH]c4ccccc34)cc2nc1C (configuration not stated)	DT40 TDP1 CPT inconclusive, TDP1 cell noCPT 13µM (no result: IL1B secr inh, Chronic BCR inh, MCF10A rerep, SW480 rereplic)
COc1ccc(C(CNC(=O)c2cccc(S(=O)(=O)Nc3cccc(C)c3)c2)N2CCOCC2)cc1 (configuration not stated)	DT40 TDP1 CPT inconclusive, TDP1 cell noCPT inconclusive
CC(C)(C)NC(=O)NC(=O)CN1CCN(Cc2ccccc2)CC1	DT40 TDP1 CPT inconclusive, TDP1 cell noCPT inconclusive
Cc1ccc(S(=O)(=O)NC(=O)Cn2nnc(-c3ccccc3)c2COc2ccc3ccccc3c2)cc1	none (no result: Chronic BCR inh, MCF10A rerep, SW480 rereplic)
CC(C)NC(=O)C1(C)CCCN1Cc1ccccc1C#N (configuration not stated)	DT40 TDP1 CPT inconclusive, TDP1 cell noCPT inconclusive (no result: Chronic BCR inh, MCF10A rerep, SW480 rereplic)
Cc1noc(C)c1C(=O)Nc1nc(-c2ccc([N+](=O)[O-])cc2)cs1	DT40 TDP1 CPT inconclusive, MCF10A rerep inconclusive, TDP1 cell noCPT inconclusive
COc1ccc(N2CCN(C(CNC(=O)C(=O)NCCc3ccccc3)c3cccnc3)CC2)cc1 (configuration not stated)	DT40 TDP1 CPT 14.6µM, TDP1 cell noCPT 16.4µM (no result: IL1B secr inh, Chronic BCR inh, MCF10A rerep, SW480 rereplic)
CCOc1ccc(CCNC(=O)COC(=O)c2cc(OC)c(OC)cc2[N+](=O)[O-])cc1OCC	DT40 TDP1 CPT inconclusive, TDP1 cell noCPT inconclusive
CCN(Cc1nc2ccccc2c(=O)[nH]1)C(=O)c1cc2c(s1)CCCCC2	DT40 TDP1 CPT 14.6µM, MCF10A rerep inconclusive, TDP1 cell noCPT inconclusive
Cc1cc(NC(=O)C(C)SCC(=O)Nc2ccccc2C(C)(C)C)no1 (configuration not stated)	DT40 TDP1 CPT inconclusive, TDP1 cell noCPT 15µM
CCSc1nnc(NC(=O)COc2ccc(Cl)cc2)s1	none
COc1ccccc1CNS(=O)(=O)c1c(C)nc2sc(C)cn2c1=O	none (no result: IL1B secr inh, Chronic BCR inh, MCF10A rerep, SW480 rereplic)
COc1ccc(C(=O)N2CCN(c3ccccn3)CC2)cc1	none
COc1ccc(NS(=O)(=O)c2cccc(C(=O)NCC(c3ccc(OC)cc3)N3CCCCC3)c2)cc1 (configuration not stated)	DT40 TDP1 CPT inconclusive (no result: Chronic BCR inh)
COc1ccc2c(c1)[C@H]1[C@H](CO2)[C@H](c2ccccc2)[C@]2(C)C(=O)Nc3ccc(F)cc3C(=O)N12	DT40 TDP1 CPT inconclusive, IL1B secr inh -57, Chronic BCR inh inconclusive, MCF10A rerep inconclusive, TDP1 cell noCPT inconclusive, SW480 rereplic inconclusive
COC(=O)c1cccc(C23CC4(C2)[C@H](CN(Cc2ccc(C(F)(F)F)cc2)[C@@H]4c2ccccc2)C3c2ccccc2)c1 (some centres not stated)	DT40 TDP1 CPT 29µM, TDP1 cell noCPT 16µM, SW480 rereplic inconclusive
O=[N+]([O-])c1ccc(-c2c[nH]c(=S)[nH]2)cc1	DT40 TDP1 CPT 16µM, TDP1 cell noCPT inconclusive
COc1ccc(NC(=O)Nc2cccc3c2O[C@H](CN(C)S(C)(=O)=O)[C@@H](C)CN([C@H](C)CO)C3=O)cc1	none
COc1ccnc(CSC(N)=Nc2ccc(F)cc2)c1	DT40 TDP1 CPT inconclusive, IL1B secr inh -98.5, Chronic BCR inh inconclusive, TDP1 cell noCPT inconclusive, SW480 rereplic inconclusive
Cc1cc(C)cc(Cn2cc(CN3CC(N4CCN(CCO)CC4)CS3(=O)=O)nn2)c1 (configuration not stated)	none (no result: Chronic BCR inh, MCF10A rerep, SW480 rereplic)
CC1=CC(C)(C)n2c(O)c(N=NC(N)=S)c3cc(C)cc1c32	MCF10A rerep inconclusive, SW480 rereplic 16µM
COc1ccc2oc(-c3ccc(C)c(NC(=O)COc4cc(C)cc(C)c4)c3)nc2c1	DT40 TDP1 CPT 7.3µM, TDP1 cell noCPT 5.2µM (no result: IL1B secr inh, Chronic BCR inh, MCF10A rerep, SW480 rereplic)
Cc1ccc(NS(=O)(=O)c2ccc(C(=O)N3CCN(c4ccccn4)CC3)cc2)cc1	DT40 TDP1 CPT 13µM, Chronic BCR inh inconclusive, MCF10A rerep inconclusive, TDP1 cell noCPT 12µM
C=CCOc1ccccc1CN1CCCCCC1	none
COc1ccc(N2CCN(Cc3nc(N)nc(Nc4ccc(C)c(Cl)c4)n3)CC2)cc1	DT40 TDP1 CPT 9.2µM, Chronic BCR inh inconclusive, MCF10A rerep inconclusive, TDP1 cell noCPT 16.4µM, SW480 rereplic inconclusive
COC(=O)c1ccc(/C(O)=C(\C#N)c2nc3ccccc3s2)cc1	DT40 TDP1 CPT inconclusive, IL1B secr inh -77, Chronic BCR inh inconclusive, TDP1 cell noCPT inconclusive
CCOc1ccccc1C(=O)Nc1ccc(-n2nncc2-c2ccccc2)cc1	DT40 TDP1 CPT inconclusive, TDP1 cell noCPT 23µM (no result: IL1B secr inh, MCF10A rerep, SW480 rereplic)
O=C1N=C(N2CCOCC2)S/C1=C\c1ccccc1OS(=O)(=O)c1ccccc1	DT40 TDP1 CPT 11.6µM, TDP1 cell noCPT 8.2µM
CCCCN(C)C(=O)CCC(=O)Nc1ccc2nc(N3CCN(C)CC3)cc(C)c2c1	MCF10A rerep inconclusive
CC(C)(C)NC(=O)NC(=O)CN1CCN(C(c2ccccc2)c2ccccc2)CC1	DT40 TDP1 CPT 9.2µM, TDP1 cell noCPT inconclusive
COc1ccc(C(CNc2ncnc3sc(C)c(C)c23)N(C)C)cc1 (configuration not stated)	DT40 TDP1 CPT inconclusive, Chronic BCR inh inconclusive, MCF10A rerep inconclusive, TDP1 cell noCPT 23µM, SW480 rereplic inconclusive
O=C(NCCCN1CCOCC1)c1cc2c(s1)-c1ccccc1OC2	IL1B secr inh inconclusive, MCF10A rerep inconclusive
O=C(C1CCN(S(=O)(=O)c2cccc3nonc23)CC1)N1CCN(c2ccc(F)cc2)CC1	DT40 TDP1 CPT 21µM, TDP1 cell noCPT 12µM (no result: IL1B secr inh, Chronic BCR inh, MCF10A rerep, SW480 rereplic)
Cc1ccc(S(=O)(=O)NCc2ccc(C(=O)N3CCN(c4ccc([N+](=O)[O-])cc4)CC3)cc2)cc1	DT40 TDP1 CPT 16µM, Chronic BCR inh inconclusive, TDP1 cell noCPT 9.2µM
Cc1ccc(C)c(S(=O)(=O)NCc2ccc(C(=O)N3CCCCCC3)cc2)c1	DT40 TDP1 CPT inconclusive, MCF10A rerep inconclusive, TDP1 cell noCPT 23µM
Cc1c(C)c2ccc(OCC(=O)N3CCN(C(=O)C4COc5ccccc5O4)CC3)cc2oc1=O (configuration not stated)	DT40 TDP1 CPT inconclusive, TDP1 cell noCPT 2.3µM
O=C1C2CC=CCC2C(=O)N1c1ccc(Cc2ccncc2)cc1 (configuration not stated)	DT40 TDP1 CPT 18µM, IL1B secr inh inconclusive, Chronic BCR inh inconclusive, MCF10A rerep inconclusive, TDP1 cell noCPT 11µM
O=C1NC[C@H](Cc2ccccc2)N(C[C@@H]2CCCN2C[C@H](Cc2ccccc2)N2C[C@H](Cc3ccc(O)cc3)N(CCc3ccccc3)C(=O)C2=O)C1=O	DT40 TDP1 CPT inconclusive, IL1B secr inh -60.3, TDP1 cell noCPT inconclusive (no result: Chronic BCR inh, MCF10A rerep, SW480 rereplic)
